Data as given in paper PMC13494018.
Unmarked numbers belong to inactive results. The rule behind the calls is not given here.

Molecular target: VTCN1, Q7Z7D3
Sequence (Q7Z7D3 whole entry): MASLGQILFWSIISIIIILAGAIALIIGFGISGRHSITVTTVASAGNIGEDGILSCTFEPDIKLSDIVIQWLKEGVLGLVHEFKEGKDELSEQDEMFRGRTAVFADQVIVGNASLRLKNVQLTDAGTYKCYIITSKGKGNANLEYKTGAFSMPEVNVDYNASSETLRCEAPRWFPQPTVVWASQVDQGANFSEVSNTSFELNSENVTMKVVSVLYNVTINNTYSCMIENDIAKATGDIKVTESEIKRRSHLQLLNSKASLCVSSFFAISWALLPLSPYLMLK

Binder	binding in a display sort
design_608_fd41b8f9-4da9-4c78-93ec-aaa316ed4933_1539_dldesign_0_cycle1_af2pred (protein) SKRKEAARIAAEIVRRGHRIGAALARTIGPAAGAATEATLEELADLALEDPEKGRELGEAAVAAAEAAIAAARAA	not found
design_608_fd41b8f9-4da9-4c78-93ec-aaa316ed4933_1798_dldesign_0_cycle1_af2pred (protein) NEAIKEAEKAAKEAKEAYKKAGEVSGETEKAERMIKRVEELLEAGKKDPSKAEKYKAQIEALRDHAKEVLKKAEAKKKA	not found
design_608_fd41b8f9-4da9-4c78-93ec-aaa316ed4933_1151_dldesign_0_cycle1_af2pred (protein) SMAEEEKKEKEKKKAETLALNAKGLEAIDKGDFTTAAKLYEKAAEVAPTEELKKRAEKGAKAMKKLEKAAKE	not found
design_608_fd41b8f9-4da9-4c78-93ec-aaa316ed4933_998_dldesign_0_cycle1_af2pred (protein) SELAKKAIEHLKKAIELAKTDPKYAPQIIAAAKAAIAALEKGDYEKAYKEASKALSIAYAAGNKEAEEELSEALYYIVKASK	not found
design_608_fd41b8f9-4da9-4c78-93ec-aaa316ed4933_1103_dldesign_0_cycle1_af2pred (protein) SPQAAADALRAAQRLLREAGARAEAAGAQEAADLLRQASFALAGTGADEALALIDAAAAAYPEVAPLLDEARAAARAYGELLN	not found
design_608_fd41b8f9-4da9-4c78-93ec-aaa316ed4933_922_dldesign_0_cycle1_af2pred (protein) GETEKLREEAQKLMDEAVDLLDKAKTEEEVEKAVEIAEEAYKVAAKATPEIAESALKGYKGLKKMAEEIKKVLKK	not found
design_608_fd41b8f9-4da9-4c78-93ec-aaa316ed4933_1810_dldesign_0_cycle1_af2pred (protein) MEELKKVVEETKEYAKKLIESDGFSLVGKSAYEAAEKALKEGNLEKAKEIYEKTKKMYERAEEYEKLAEEREKKYL	not found
design_608_fd41b8f9-4da9-4c78-93ec-aaa316ed4933_1401_dldesign_0_cycle1_af2pred (protein) MEEEAKKYVEYTKKKAEEAKKNAKKAKEAGASQEAIQLFIDAAQYYLLAASAAENSPKYLPYAKEETKKGEELLKKGKKLFEEE	not found
design_608_fd41b8f9-4da9-4c78-93ec-aaa316ed4933_1350_dldesign_0_cycle1_af2pred (protein) SEAYKEFHEALQYATDAGYEYAKNPEEGKKELAKAEEHLKKAEELADPETAAKMREIYERRLAREKERAERLKKERN	not found
design_608_fd41b8f9-4da9-4c78-93ec-aaa316ed4933_1719_dldesign_0_cycle1_af2pred (protein) DGYEKGKAVAERFKEDAEKIGNTEAAAEGLELLAEQWKAYAEKNTPEEAKEANKAAKEFKEEAKKYKEKAKA	not found
design_608_fd41b8f9-4da9-4c78-93ec-aaa316ed4933_1632_dldesign_0_cycle1_af2pred (protein) EAEKKFKEAKKLASEAAEKLATLAAEAAFKGKEELAKEAREALKKLREKGKEAEKLYKEDPEKAAKVLKKAAEEALKKAEKLEKEL	not found
design_608_fd41b8f9-4da9-4c78-93ec-aaa316ed4933_1483_dldesign_0_cycle1_af2pred (protein) METKRLSEAHRIAVRAAQAAGAAATTAAEKAAIAAAKFQAVDSDPEELIAILRATGAAFPKQAPHFDAAVAEIEKAIEEY	not found
design_608_fd41b8f9-4da9-4c78-93ec-aaa316ed4933_1545_dldesign_0_cycle1_af2pred (protein) GSSVHKELADKLKKAIEEGEAAAKAGDVEKGKQIYADALGEVLGYPEASRQKLLDLPAKEGYEKAKKLLTNAYDGLSSLAKK	not found
design_608_fd41b8f9-4da9-4c78-93ec-aaa316ed4933_1756_dldesign_0_cycle1_af2pred (protein) AQKAVAEAAQAALIAKSAADVSKNIDAETLEEIAKEAKKAAEKAEKEAPEAKEVIEPAKKEAEKLEKIAKEKKA	not found
design_608_fd41b8f9-4da9-4c78-93ec-aaa316ed4933_1393_dldesign_0_cycle1_af2pred (protein) STVEEALAAAKKNIAAAKAAAAAGDFAAAAAALHEARENVSVIYANDKEKGEELRKEVTAVRAEIRAKEEAA	not found
design_608_fd41b8f9-4da9-4c78-93ec-aaa316ed4933_1306_dldesign_0_cycle1_af2pred (protein) GKEEAEKILKEAKAKLDALAKENPALAPLAAEAKERIEKKYKKAIEADEKDPKQGKAAAEALKEFAKNAVAAVEKKK	not found
design_608_fd41b8f9-4da9-4c78-93ec-aaa316ed4933_1451_dldesign_0_cycle1_af2pred (protein) GSAAAAAAAAAAAIQAQQDKAMEYADEIYEKISKEVGKSTGIKVASDAFSYAMKTDFETGKKYGEEKEIKVIKEAKKK	not found
design_608_fd41b8f9-4da9-4c78-93ec-aaa316ed4933_1790_dldesign_0_cycle1_af2pred (protein) MEFIKEVSKKVHDTRFYLDSVALKASEEDRKKLEEMRKEVGELMLKAQKAYKEDPEEGKKLAEEALKKAEEAYKYAKSIEE	not found
design_608_fd41b8f9-4da9-4c78-93ec-aaa316ed4933_1455_dldesign_0_cycle1_af2pred (protein) HMSELTKKTSDVISEAVKTSREAVKEAEKKDPALGEKLKEFYTKALLDAQDGDPFKGATELLKKAKADLAAVKAS	not found
design_608_fd41b8f9-4da9-4c78-93ec-aaa316ed4933_1100_dldesign_0_cycle1_af2pred (protein) ELAKEIEKFAEEAKERAKKGNPEEAREAYREFREKAKKIAEEDPSVAELASKKAAEVAEVAAEAIYKKLKE	not found
